Only some compounds are listed: those with a hit (about 2.4% of all), similar ones and a draw of the others.
D2 antagonist: antagonizes the human D2 dopamine receptor; inhibition, % at 10 µM; AID 485344; P14416; actives 2% (n = 340,000); HEK293 TREx D2 cells, calcium flux, dopamine EC80; in the data active = inhibition above about 30%; inactive = below that, where a call was filed; note: 0% is about no effect
Target sequence (P14416 whole entry, looked up): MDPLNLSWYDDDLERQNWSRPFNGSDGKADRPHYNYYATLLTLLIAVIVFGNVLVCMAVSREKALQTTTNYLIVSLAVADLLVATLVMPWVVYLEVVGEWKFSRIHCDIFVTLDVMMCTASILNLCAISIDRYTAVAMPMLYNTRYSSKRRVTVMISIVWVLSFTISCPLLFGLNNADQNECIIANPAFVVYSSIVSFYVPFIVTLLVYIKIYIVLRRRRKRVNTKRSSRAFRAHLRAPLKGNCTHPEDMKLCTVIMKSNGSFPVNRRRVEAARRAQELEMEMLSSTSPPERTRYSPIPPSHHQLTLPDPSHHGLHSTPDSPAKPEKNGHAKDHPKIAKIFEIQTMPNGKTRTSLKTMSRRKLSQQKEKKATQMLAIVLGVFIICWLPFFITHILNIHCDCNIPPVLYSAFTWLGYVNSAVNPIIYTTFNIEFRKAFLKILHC
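Antagonism is scored as inhibition of an EC80 dopamine-evoked calcium signal in a force-coupled, tetracycline-inducible HEK293 T-REx D2 line, with compound present 180 s before agonist.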
D2 ag-1: human D2 receptor agonism in beta-arrestin assay; P14416; DiscoveRx PathHunter D2 beta-arrestin, luminescence, 90 min; 100% = 57 uM dopamine signal; activation, % (test concentration not listed); actives 0.084% (n = 360,000); AID 624465; in the data active = activation above about 40%; inconclusive = between about 15% and that limit
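DiscoveRx PathHunter D2 beta-arrestin cells (2,100/well) attached overnight, then compound-stimulated 90 min at 37 C in HBSS/10 mM HEPES/0.1% Tween-20 buffer; beta-galactosidase complementation read by luminescence after 1 h at ambient temperature. Dopamine 57 uM final (EC100) as control.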
D2 ag-2: D2 dopamine receptor (human) agonism; P14416; activation, % at 2 µM; actives 0.53% (n = 340,000); HEK293 T-REx D2 cells, calcium flux agonist mode;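 active = activation over 3 SD above normal in the single-dose calcium agonist read, cut at about 30% in these data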; note: 0% is about no effect
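Agonism is scored from calcium flux in a force-coupled, inducible HEK293 cell line expressing D2, read kinetically for 180 s after compound addition against dopamine controls.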
D2 PAM-1: human D2 receptor positive allosteric modulation; potentiation, % (no concentration beside the values); actives 0.23% (n = 360,000); DiscoveRx D2 beta-arrestin cells, luminescence, 90 min; 100% = 57 uM dopamine signal; in the data active = potentiation above about 50%; inconclusive = mostly about 30% to 49%
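PathHunter D2 cells, attached overnight at 37 deg C, received compound in DMSO plus dopamine at EC20 (50 nM final) for 90 min at 37 deg C. Beta-arrestin recruitment was read as luminescence after 1 h with detection reagent at ambient temperature.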
D2 PAM-2: positively modulates the human D2 dopamine receptor allosterically; HEK293 T-REx D2, calcium flux, EC20 dopamine potentiation; potentiation, % at 10 µM; actives 0.34% (n = 340,000);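 active = potentiation over 3 SD above the plate norm, cut at about 30% in these data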; note: 0% is about no effect
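Tetracycline-induced Hek293 Trex D2 cells, force-coupled to calcium, loaded with no-wash calcium dye. Compound added with 180 s kinetic read for agonism, then EC20 dopamine and a further 180 s read for potentiation.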
* hit, by the source's call; u = inconclusive; x = not tested or not shown.

SMILES	D2 antagonist	D2 ag-1	D2 ag-2	D2 PAM-1	D2 PAM-2
COC(=O)c1sc2c(c1C)c(=O)n(-c1ccccc1)c(=O)n2CC(=O)Nc1cccc(C)c1	x	x	0	x	15
O=C(Cn1c(=O)n(Cc2nc(-c3ccccc3)no2)c(=O)c2cc3c(cc21)OCO3)Nc1ccc(Cl)cc1	x	x	1	x	9
CC(=O)N1CCN(C(=O)c2cc(S(=O)(=O)N3CCN(c4ccccc4)CC3)ccc2Cl)CC1	5	-4	0	u	49*
CCCCn1c(CCC)nc([N+](=O)[O-])c1Sc1ccc(Cl)cn1	40*	-2	2	-13	-12
CN1CCN(C(=O)CSc2nc(-c3ccco3)cc(C(F)(F)F)n2)CC1	-15	1	-1	-15	-6
COc1cccc(CC2(CO)CCCN(Cc3ccccc3Cl)C2)c1 (stereo unspecified)	-15	-2	-1	0	-5
COc1ccc(CSc2nc(C)[nH]c2[N+](=O)[O-])cc1[N+](=O)[O-]	-9	-1	-1	-3	-7
COc1cc(C(C(=O)NC2CCCC2)N(C(=O)c2snc(C(N)=O)c2N)C2CCCC2)cc(OC)c1OC (stereo unspecified)	32*	6	-1	5	-1
CCOC(=O)N1CCC(NC(=O)C(NS(=O)(=O)c2cccc3nsnc23)c2ccccc2)CC1 (stereo unspecified)	7	4	-1	-6	1
CC(=O)c1cccc(NC(=O)COC(=O)c2ccc3c(c2)OCCO3)c1	39*	-1	0	-15	-10
CCCCCCn1c(-c2ccco2)nc2oc3cc(OC)ccc3c(=O)c2c1=O	-4	-1	-1	-9	30*
COc1ccc(S(=O)(=O)NCC2CCCO2)cc1NC(=O)c1ccccc1F (stereo unspecified)	36*	-3	0	-9	-3
Cc1cc(Cl)ccc1NC(=O)CN1CCN(C(=O)c2ccco2)CC1	4	2	1	4	4
O=C(Nc1cccc(S(=O)(=O)N2CCCCC2)c1)c1ccc(N2CCCC2=O)cc1	1	-2	0	-8	51*
CCn1c(SCc2nc3sc(C(=O)O)c(C)c3c(=O)[nH]2)nc2ccccc21	-10	-1	2	6	3
Cc1ccccc1NC(=O)Cc1nc(COC(=O)COc2ccccc2C(C)C)cs1	29	-3	2	-1	5
COc1cccc(NC(=O)Nc2ccc3c(c2)CCC3)c1	-22	2	1	-10	1
Cc1ccccc1-c1noc(-c2ccc(O)cc2)n1	46*	3	0	13	-9
COc1ccc(OC)c(NC(=O)CSc2nncc(=O)n2N)c1	36*	-4	1	-9	-15
CCCN1C2CCCC1CC(NC(=O)c1ccc(Br)cc1)C2 (stereo unspecified)	-25	0	1	-15	-1
N#Cc1c(-c2ccco2)cc(-c2cccnc2)nc1N	-1	-1	0	5	18
NC(N)=NCc1cccc(I)c1	34*	5	1	-17	-5
COc1cccc(C(=O)Nc2ccccc2OCc2cc(=O)n3cc(C)ccc3n2)c1	x	x	-1	x	-11
COc1ccc(OC)c2sc(NC(=O)C3CC3)nc12	65*	-4	1	-5	-21
O=C(CSc1nccc(=O)[nH]1)Nc1ccc(S(=O)(=O)N2CCOCC2)cc1	31*	-1	0	-2	5
SMILES	D2 antagonist	D2 ag-1	D2 ag-2	D2 PAM-1	D2 PAM-2
CCc1ccc(NC(=O)c2cc(S(=O)(=O)N3CCCCCC3)ccc2F)cc1	x	x	0	x	15
COc1ccc(OC)c(CCNC(=O)Cn2ccc3cc(S(=O)(=O)N4CCCCC4)ccc32)c1	x	x	-1	x	x
O=C(O)c1ccc(Cl)c(NC(=S)NC(=O)c2cccc(COc3ccccc3)c2)c1	36*	2	-1	-4	12
COc1ccc(NS(=O)(=O)c2cc(C(=O)NNC(=O)c3ccncc3)ccc2OC)c(OC)c1	x	1	x	-4	x
Nc1nonc1-n1nnc(C(=O)N/N=C/c2ccccc2Br)c1CN1CCCC1	-19	-4	-1	-9	-2
Cc1nnnn1CC(=O)Nc1ccccc1[N+](=O)[O-]	36*	2	-1	2	-3
COC(=O)N/N=C\c1c(C)[nH]n(-c2ccccc2)c1=O	13	-4	-1	-14	4
Cc1ccc(C(=O)c2oc3ccccc3c2NC(=O)c2cc(-c3ccc(Cl)cc3)on2)cc1	x	x	1	x	10
C=C(C)C(=O)Nc1cccc(C2=NOC3(C2)C[C@@H](C(N)=O)N(C(=O)c2ccc(OC)cc2)C3)c1 (stereo partly specified)	8	-2	0	-6	-6
